Experimental findings from PubChem BioAssay (EPA / NIEHS) are described below.

Calls of active or inactive are those of the source. The calls were made as follows: active = hit-call score of the fitted dose curve at least 0.9, where 1 is the maximum; inactive = score below 0.9.

Read-out in the test: HGF (gene 3082)
Kind of test: LTEA_HepaRG_HGF: Life Technologies and Expression Analysis (LTEA) Assay for Hepatocyte Growth Facto (HGF) using HepaRG (AID 2283505). Particulars: mRNA level, 48 h; actives raise or lower the signal. As to the method: LTEA_HepaRG is a cell based, multiplexed-readout assay that uses HepaRG, a human liver cell line, with measurements taken at 48 hours after chemical dosing on a 96-well plate.LTEA_HepaRG_HGF is one of 102 assay component(s) measured in the LTEA HepaRG cell culture assay. It is a marker of Cell proliferation, survival, death.Data from the assay component LTEA_HepaRG_HGF was analyzed into 1 endpoint. This assay endpoint, LTEA_HepaRG_HGF, was analyzed with bidirectional fitting relative to DMSO as the negative control and baseline of activity. Using a type of inducible reporter, measures of mRNA induction for gain or loss-of-signal activity can be used to understand regulation of transcription factor activity. To generalize the intended target to other relatable targets, this assay endpoint is annotated to the growth factor intended target family, where the subfamily is hepatocyte growth factor.
A total of 1060 chemcials from the ToxCast library were tested in eight-point concentration-response experiments. Cell culture and cytotoxicity assays were conducted at Thermo Fisher Scientific's Custom Services facility (Madison, WI). A single lot of human HepaRG cells (Thermo Fisher Scientific, Frederick, MD) was used for the cell culture experiments. 96-well format collagen type I coated plates of human HepaRG cells were prepared using established methods. Briefly, cryopreserved HepaRG cells were thawed, plated at a density of approximately 100,000 cells/well in HepaRG Thaw, Plate, and General Purpose media (HPRG770, Thermo Fisher Scientific), and incubated for 48 hours. 0.5% DMSO was selected as vehicle control to balance the requisite need of DMSO in HepaRG cultures to maintain differentiation (for example, baseline metabolism, proportions of hepatocytes vs. cholangiocytes), while enabling further hepatic receptor pathway activation (for example, PXR and CAR) in response to chemical exposure. 48 hours after plating, the culture medium was replaced with HepaRG Serum-Free Incudtion Media. Cells were exposed to each test chemical in duplicate and maintained in CO2 incubators for another 48 hours. Chemical plates were thawed to room temperature and 200x concentrations of treatment groups were prepared. 8-point conentration-reponse curves were made with the highest exposure at 100 uM, followed by half-log dilutions, all in 0.5% DMSO. Each test plate contained variouse controls, induction positive controls (1mM phenobarbital), cytotoxicity positive controls ([…] aflatoxin B1), vehicle controls (0.5% DMSO), and total lysis controls (0.5% DMSO). Cell morphology images were taken using an Essen IncuCyte FLR automated microscope, with six 96-well plates imaged in about 24 minutes. Images were captured and exported and JPEG files. Spent culture media was transfered to black-well plates for the LDH assay, and remaining media was sorted at -80 C for later use. Cells were treated with RLT buffer and frozen until shipped for gene expression analysis. Total RNA was isolated from the cell suspension in 75 uL of Buffer RLT (Qiagen, Germantown, MD 20874) by Quintiles/Expression Analysis (Durham, NC) using a custom isolation procedure. Total RNA from each plate well was transferred to a preamplification plate. Fluidigm's 96.96 Dynamic ArrayTM (Fluidigm, Amsterdam, the Netherlands) technology was used for gene expression analyses by quantitative reverse transcription polymerase chain reaction (qRT-PCR, performed by Quintiles/Expression Analysis, Durham, NC)89. Standard TaqManTM Assays (Applied Biosystems/ThermoFisher Scientific, Foster City, CA) were used to assess the expression of 93 genes selected based on their selectivity and sensitivity to important hepatic receptors known to be modulated by environmental chemicals; importance in human hepatocyte functionality; and hepatotoxicity. […]
As to `C[Si]1(C)O[Si](C)(C)O[Si](C)(C)O[Si](C)(C)O1`, the compound was classed as inactive.

Consider `Nc1ccccc1N`, for which the call was inactive.

For the compound `C1CCC(SSC2CCCCC2)CC1`, the compound was classed as inactive.

Consider `Cc1ccc(Cl)cc1`, for which the compound was classed as inactive.

On to `Cc1cccc(Nc2cc(Cl)nc(SCC(=O)O)n2)c1C`, for which the call was inactive.

Turning to `Oc1ccc2c(c1)OC[C@@H](N1CCC(O)(c3ccc(F)cc3)CC1)[C@H]2O`, the result was inactive.

Take `COC(=O)c1ccc(O)cc1`: the outcome was inactive.

Take `Cc1cc(NC(=O)C(=O)O)cc(C)c1Oc1ccc(O)c2c1CCC2`: the call was inactive.

Consider `CCCCc1ccc2c(n1)[C@@H](c1ccc(OC)cc1C[C@H](C)C(=O)O)[C@H](C(=O)O)[C@H]2c1ccc2c(c1)OCO2`, for which the call was inactive.

In the case of `CC(C)c1ccc(C(=O)N=C(N)N)cc1S(C)(=O)=O`, the AC50 is 7.39 µM (active).

Regarding `CCCCC(CC)COC(=O)CC(C(=O)OCC(CC)CCCC)S(=O)(=O)O` (stereo not given), the compound was called inactive.

Take `Cc1ccc(C)c(C)c1`: the result was inactive.

For the compound `CCCCCCCCCCO`, the result was inactive.

In the case of `FC(F)(F)C(F)(F)C(F)(F)C(F)(F)C(F)(F)C(F)(F)CCI`, the compound was classed as inactive.

Consider `Cc1nc(C)nc(N2C[C@@H](C)N(c3ccnc([C@@H](C)O)n3)[C@@H](C)C2)n1`, for which the AC50 was 15.3 µM (active).

Take `CCOC(=O)CCC(=O)OCC`: the result was inactive.

For the compound `CC1=C(/C=C/C(C)=C/C=C/C(C)=C/CO)C(C)(C)CCC1`, the compound was classed as inactive.

For `O=[N+]([O-])C(CO)(CO)CO`, the call was inactive.

Consider `COc1cc(C=O)ccc1O`, for which the compound was classed as inactive.

`NCC1(Cc2noc(=O)[nH]2)CCCCC1`: the call was inactive.

As for `CCCCCCCCCCCCCCCCCC(=O)O`, the compound was classed as inactive.

For the compound `Cc1c(C(=O)O)c(O)cc2c1C(=O)c1c(O)c([C@@H]3O[C@H](CO)[C@@H](O)[C@H](O)[C@H]3O)c(O)c(O)c1C2=O`, the call was inactive.

Consider `c1cc(-c2ccncc2)ccn1`, for which the call was inactive.

With `CCCCN(CCCC)CCCC`, the result was inactive.

Turning to `CC(=O)OCCOCCOCCOC(C)=O`, the compound was classed as inactive.

Regarding `CCCCCCCCCCCC(=O)OC`, the outcome was inactive.

As for `Cc1cccc(C)c1O`, the result was inactive.

Consider `Nc1ccc2c(c1)C(=O)c1ccccc1C2=O`, for which the call was inactive.

As to `COc1ccc2c(c1)c(CC(=O)O)c(C)n2C(=O)c1ccc(Cl)cc1`, the compound was classed as inactive.

For `OC[C@@H](O)[C@@H](O)[C@H](O)[C@H](O)CO`, the outcome was inactive.

Regarding `CCCCCCCCCCCCCO`, the call was inactive.

Consider `Nc1ccc(S(=O)(=O)c2ccc(N)cc2)cc1`, for which the call was inactive.

As for `CC1(C)CC(N=C=O)CC(C)(CN=C=O)C1` (stereo not given), the compound was classed as inactive.

As for `CC(CO)OC(C)CO` (stereo not given) (tested in a mixture with another compound), the outcome was inactive.

For `CC1(C)NC(=O)NC1=O`, the compound was classed as inactive.

With `Cc1ccc(C)c(O)c1C`, the call was inactive.

In the case of `COCCOC[C@H](CC1(C(=O)NC2CCC(C(=O)O)CC2)CCCC1)C(=O)Oc1ccc2c(c1)CCC2` (stereo not given in full), the outcome was inactive.

As to `CC(=O)OC/C=C(\C)CCC=C(C)C`, the compound was called inactive.

As for `Cc1nc(-c2ccc3c(c2)CCN(CCC2CCC(NC(=O)/C=C/c4ccc(F)cc4)CC2)CC3)no1` (stereo not given), the result was inactive.

Regarding `CN1CCN(Cc2cc(-c3ccc4[nH]c(=O)oc4c3)co2)[C@@H](c2ccc(F)cc2)C1`, the compound was called inactive.
